# Screen size: about 63,000 compounds; about 1,100 (1.7%) were called active. No stated cut-off is given here; in the data, active means cytotoxicity above about 50%; inactive means the rest. The sample as a whole holds a higher share of actives than the screen did. Results with a measured potency or affinity are listed apart.
# Assay: HPDE-C7 pancreatic duct cell viability loss – fluorescence, HTS (AID 430);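 further: cells exposed to compound for 48 hours before viability readout; 0% = vehicle and 100% = reference cytotoxic drug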
# Conditions: HPDE-C7 pancreatic duct cells viability, at 10 µM, stronger effect = higher value
row,Compound,cytotoxicity
1,COc1ccc(CCn2nnnc2C(CC(C)C)N2CCC(C(N)=O)CC2)cc1OC (stereo not given),-10.9% (inactive)
2,Cc1cc(C)c2nc(N3CCCN(C(=O)c4ccco4)CC3)c(C#N)cc2c1,57.4% (active)
3,CCn1c2ccccc2c2cc(/C=N/n3cnnc3)ccc21,10.8% (inactive)
4,Cc1cc(Nc2ccc3ccccc3c2)n2ncnc2n1,-0.5% (inactive)
5,COc1ccc(C2(CCN)CC(C)N(C)CC2C)cc1 (stereo not given),-5.8% (inactive)
6,Cn1nc(-c2ccc(N3CCCCC3)c(NC(=O)c3ccco3)c2)c2ccccc2c1=O,64.9% (active)
7,N#Cc1nc(-c2ccc(OCc3ccc(Cl)cc3)cc2)oc1NCCCn1ccnc1,-0.4% (inactive)
8,Fc1ccc2[nH]c3c(N4CCN(c5ccccc5)CC4)ncnc3c2c1,10.8% (inactive)
9,CC(=O)Nc1ccc(C(=O)CSc2nc3ccccc3n2CC(=O)N2CCCC2)cc1,5% (inactive)
10,O=C(CN1C(=O)C2C3C=CC(C3)C2C1=O)NCCN1CCCc2ccccc21 (stereo not given),-7.4% (inactive)
11,Cc1onc(-c2ccccc2Cl)c1C(=O)NCc1nc(-c2ccccc2)no1,-4.2% (inactive)
12,Cc1cc(=O)[nH]c(SCc2cccc(Br)c2)n1,2.7% (inactive)
13,COc1ccc(C(=O)c2sc(NC(C)C)nc2N)cc1OC,-6.1% (inactive)
14,CCC(CC)C(=O)Nc1cc(NC(=O)C(CC)CC)cc(C(=O)O)c1,-16.6% (inactive)
15,O=C(CSc1nnc(SCc2ccc(Cl)cc2)s1)N1CCN(C(=O)c2ccco2)CC1,-25.8% (inactive)
16,Cc1ccc(Cn2c(=O)c3ccccc3n3c(CCC(=O)O)nnc23)cc1,23% (inactive)
17,COCCN(CC(=O)NCc1ccc(F)cc1)C(=O)CCC(=O)Nc1nccs1,3.1% (inactive)
18,CCCn1c(Sc2nnnn2-c2ccccc2)n[nH]c1=O,-7.4% (inactive)
19,CCOC(=O)C1=C(CSc2nc(C)ccc2C#N)OC(N)=C(C#N)C1c1cccc(OC)c1OC (stereo not given),59.3% (active)
20,O=C(Nc1ccc2nc(-c3ccc(Br)o3)[nH]c2c1)c1cccs1,53.5% (active)
21,Cc1ccc(-n2ncc3c(=O)n(Cc4ccccn4)cnc32)cc1C,8.3% (inactive)
22,COCc1nc(-c2cc(OC)c(OC)c(OC)c2)no1,-19% (inactive)
23,Nc1nc2nccc(-c3ccc(Cl)cc3)n2n1,3.6% (inactive)
24,O=C(COc1cc(Cl)c(Cl)cc1Cl)Nc1ccncc1,14.9% (inactive)

row,Compound,cytotoxicity
1,CC1=C(C(=O)Nc2ccccc2)C(c2ccco2)C(C#N)=C(SCC(=O)OC(C)C)N1 (stereo not given),42.1% (inactive)
2,COc1ccc(CCNc2nc(-c3sc(N)nc3C)cs2)cc1OC,16% (inactive)
3,O=C(NCc1cccnc1)c1ccc(COc2ccccc2Br)o1,13.1% (inactive)
4,N#CCCS(=O)(=O)c1nnnn1-c1ccccc1,64.6% (active)
5,O=c1[nH]cnc2c1oc1ccccc12,1.3% (inactive)
6,COc1ccccc1Oc1cc(C#N)c(C#N)cc1-n1nnc2ccccc21,-8.8% (inactive)
7,CC(C)OCCCNC(=O)c1c(N)n(/N=C/c2ccccn2)c2nc3ccccc3nc12,28.4% (inactive)
8,O=C(c1ccc(Br)s1)N1CCN(Cc2ccc3c(c2)OCO3)CC1,11.8% (inactive)
9,CCOc1ccc(-c2[nH]ncc2Oc2cccc(OC)c2)c(O)c1,55.5% (active)
10,CCN=C1SC(C(=O)NCCc2ccccc2)CC(=O)N1CC (stereo not given),5.8% (inactive)
11,COc1cccc(-c2cc(C(F)(F)F)nc(N3CCCCC3)n2)c1,-12.8% (inactive)
12,COCCN(CCOC)C(=O)CCn1c(=O)oc2ccccc21,-0.2% (inactive)
13,Nc1ccc(-c2nc3ccccc3[nH]2)cc1,-5.6% (inactive)
14,CC1CCN(C(=O)c2ccc(COc3ccccc3Cl)o2)CC1,-8.9% (inactive)
15,CCc1c(C)nc2ncnn2c1NCCc1ccc(OC)c(OC)c1,4.7% (inactive)
16,COc1ccccc1-c1cc(C(F)(F)F)nc(N2CCCC2)n1,-25.6% (inactive)
17,Cn1nc(C(=O)Nc2ccc(S(=O)(=O)N3CCCCC3)cc2)ccc1=O,-4.3% (inactive)
18,N#Cc1ccc(NC(=O)Nc2ccc(Cl)cc2)cc1,57.7% (active)
19,Cc1sc(NC(=O)CSc2nnc(COc3ccccc3)n2C)c(C#N)c1C,4.2% (inactive)
20,Cc1ccc(NC(=O)CN2C(=O)NC(Cc3ccccc3)C2=O)cc1 (stereo not given),-48.1% (inactive)
21,Cc1cccc(N2CCN(C(=O)c3cc4c(=O)n(C)c5ccccc5c4n3C)CC2)c1C,61.6% (active)
22,O=C(NC1CCN(C(=O)Nc2ccccc2)CC1)C1CCCCC1,-8.9% (inactive)
23,O=C(Nc1ccc(N2CCOCC2)c(Cl)c1)c1ccco1,-5.7% (inactive)
24,CC(=O)Nc1ccc(NS(=O)(=O)c2ccc(Cl)c(C(=O)O)c2)cc1,0.9% (inactive)

row,Compound,cytotoxicity
1,O=C(CCCCn1c(=S)[nH]c2ccsc2c1=O)NCc1ccco1,-3% (inactive)
2,O=C(CN(Cc1ccc2c(c1)OCO2)C(=O)c1cnsn1)NC1CCCC1,7% (inactive)
3,Clc1ccc(-n2nnnc2-c2ccccc2)cc1,-17.1% (inactive)
4,COc1cccc(C2=NOC(C(=O)N3CCN(C(=O)c4ccco4)CC3)C2)c1 (stereo not given),-8.5% (inactive)
5,CCCCCCc1cc2cc(-c3nnc(-c4ccccc4O)o3)c(=O)oc2cc1O,62.7% (active)
6,O=S(=O)(Nc1ccc2c(c1)OCCO2)c1ccc2oc3ccccc3c2c1,83.9% (active)
7,CCOC(=O)c1c(-c2cccs2)csc1NC(=O)CCCC(=O)O,8.6% (inactive)
8,COc1ccc(-c2nnnn2-c2ccccc2OC)cc1,46.6% (inactive)
9,CCOC(=O)CCc1nn(C)c(=O)c2ccccc12,-11.1% (inactive)
10,O=C(Cc1ccc(Cl)cc1)Nc1ccc(N2CCN(C(=O)c3ccco3)CC2)c(Cl)c1,19.6% (inactive)
11,O=C(NCc1ccccc1)c1cccc(NC(=O)c2ccco2)c1,44.7% (inactive)
12,Brc1ccc2[nH]ncc2c1,-5.6% (inactive)
13,COC(=O)C1=C(C)N(C)C(=O)NC1c1cc(Cl)cc(Cl)c1OC (stereo not given),1.6% (inactive)
14,Cc1ccc(S(=O)(=O)CCC(=O)OCC(=O)Nc2cc(C)on2)cc1,-14.2% (inactive)
15,Cc1ccc(C(=O)CC(C(=O)O)n2cccn2)cc1 (stereo not given),-3.1% (inactive)
16,Cn1c(NCC2CCCO2)nc2c1c(=O)n(Cc1ccccc1)c(=O)n2C (stereo not given),4.9% (inactive)
17,O=C1CC(c2ccc(F)cc2)Cc2nc(N3CCN(c4ccccc4)CC3)ncc21 (stereo not given),4.6% (inactive)
18,COc1ccc(N2CCN(C(c3ccccc3OC)c3nnnn3Cc3ccco3)CC2)cc1 (stereo not given),-1.6% (inactive)
19,COc1cc2c(cc1OC)CN(C(=O)c1ccccc1C(=O)O)CC2,-15.6% (inactive)
20,Cc1c(C(=O)OC2CCCCC2)[nH]c2c1C(=O)CC(C)(C)C2,-3.5% (inactive)
21,COc1cccc(OCC(O)CN2CCC(C)CC2)c1 (stereo not given),0.1% (inactive)
22,Cc1noc(C)c1S(=O)(=O)NC1CCN(Cc2ccccc2)CC1,1.4% (inactive)
23,Cc1nc(-c2cn[nH]c2)c2cc(C)oc2n1,1.2% (inactive)
24,CCC(c1nnnn1CCc1ccccc1)N(Cc1ccco1)Cc1cc2cc(C)cc(C)c2[nH]c1=O (stereo not given),10.7% (inactive)

row,Compound,cytotoxicity
1,O=C(NC1CCCCC1)N1CCCCCC1,-4% (inactive)
2,O=C(c1cc(Cl)ccc1Cl)N1CCN(c2ccccn2)CC1,5.9% (inactive)
3,Cc1ccc2oc(-c3ccc(NC(=O)c4ccc5c(c4)OCO5)cc3)nc2c1,71.1% (active)
4,CCC(=O)NC1=C(C#N)C2(CCCC2)Cc2ccccc21,10.4% (inactive)
5,COc1ccc(C(CC(=O)O)NC(=O)COc2ccccc2)cc1OC (stereo not given),-11.8% (inactive)
6,CCCCCCNC(=O)c1c(O)c2ccccc2[nH]c1=O,4.2% (inactive)
7,O=C(Oc1cc2oc(=O)c3c(c2cc1Cl)CCCC3)c1ccco1,-3.8% (inactive)
8,COc1cccc(C(=O)/C=C/Nc2cc(C)ccc2O)c1,65.2% (active)
9,Cc1cccc(C(C)(C)C)c1OCCn1ccnc1,8.6% (inactive)
10,Cc1cc(C)c2c(c1)cc(C)c1nnc(SCC(=O)Nc3cc(C)on3)n12,20.4% (inactive)
11,COc1ccc2c(C)cc(=O)oc2c1C,0.6% (inactive)
12,O=C(NC1CCCCC1)NC1(C(=O)NCCCN2CCOCC2)CCCCC1,-1.8% (inactive)
13,FC(F)(F)c1ccc2c(c1)nc1n2CCCC1,-20.5% (inactive)
14,O=C(c1ccco1)N1CCN(C(=O)c2ccccc2OC(=O)C23CC4CC(CC(C4)C2)C3)CC1,-9.7% (inactive)
15,CCCCn1c(=O)[nH]c2ccccc21,9.9% (inactive)
16,CSc1nc2nc(C)cc(-c3ccccc3)n2n1,-10.4% (inactive)
17,CCOc1ccc2ccccc2c1C(=O)N1CCN(c2ccccc2)CC1,50.5% (active)
18,CN(C)S(=O)(=O)c1ccc(C(=O)Nc2ccccn2)cc1,0.8% (inactive)
19,COC(=O)Nc1ccc(S(=O)(=O)N2CCCc3ccccc32)cc1,56.8% (active)
20,CCc1nc(N2CCCC2)c(C#N)c2c1CCCC2,-1.4% (inactive)
21,COc1ccc(N2C(=O)CC(N3CCN(c4nc5ccccc5s4)CC3)C2=O)cc1 (stereo not given),7.5% (inactive)
22,CC(C)(C)OC(=O)N[C@@H](Cc1ccccc1)c1nnc(S(=O)(=O)Cc2cccc(F)c2)o1,-10.9% (inactive)
23,Cc1ccc(NC(=O)c2nnn(-c3cc(C)cc(C)c3)c2N)cc1,55.6% (active)

# From PubChem BioAssay AID430 (Sanford-Burnham Center for Chemical Genomics, 2006)
